{"source": "ChEMBL document CHEMBL3433997", "about": "“St. Jude Leishmania screening dataset” (2016)"}
{"molecular_target": "Solute carrier family 2, facilitated glucose transporter member 1 (Homo sapiens) (UniProt P11166)", "sequence (P11166 whole entry)": "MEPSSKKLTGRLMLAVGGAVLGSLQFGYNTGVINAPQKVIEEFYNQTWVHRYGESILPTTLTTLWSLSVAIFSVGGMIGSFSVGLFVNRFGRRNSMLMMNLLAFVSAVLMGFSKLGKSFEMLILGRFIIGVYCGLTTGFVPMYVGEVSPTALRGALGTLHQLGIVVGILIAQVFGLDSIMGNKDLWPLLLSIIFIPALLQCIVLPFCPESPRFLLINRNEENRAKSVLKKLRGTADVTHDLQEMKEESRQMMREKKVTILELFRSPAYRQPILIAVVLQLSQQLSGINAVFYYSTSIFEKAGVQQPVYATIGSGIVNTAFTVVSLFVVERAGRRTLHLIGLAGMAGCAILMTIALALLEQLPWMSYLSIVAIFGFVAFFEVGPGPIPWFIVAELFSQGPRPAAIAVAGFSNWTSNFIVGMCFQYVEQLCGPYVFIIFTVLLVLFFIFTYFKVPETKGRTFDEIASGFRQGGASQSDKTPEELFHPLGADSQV", "experiment": "ST_JUDE_LEISH: Cytotoxicity at 2uM final concentration against transgenic Leishmania Mexicana promastigotes LmGLUT1 that are glucose transport deficient and complemented with the human glucose transporter GLUT1. Activity is measured by DNA content using SYBR green in vitro", "assay_type": "functional", "units": {"inhibition": "%"}}
{"molecule": "CC(C)COc1ccc(Cl)cc1Cc1nc(-c2nc3cccc(CN4CCN(C)CC4)c3[nH]2)cs1", "inhibition": 0.6}
{"molecule": "Cc1cccc2nc(-c3cccc(-c4ccc(NC(=O)c5ccoc5)cc4)c3)[nH]c12", "inhibition": -0.27}
{"molecule": "Cc1cccc2nc(-c3ccc(-c4ccc(CN5CCN(CCO)CC5)cc4)cc3)[nH]c12", "inhibition": 25.5}
{"molecule": "CCCCCCN(C(=O)OCc1ccccc1)C1CCN(C(=O)OC(C)(C)C)CC1C(=O)OCC", "note": "(stereo not drawn)", "inhibition": 7.92}
{"molecule": "COc1cccc(C(=O)Nc2nc3c(s2)CCN(Cc2ccccc2N2CCNCC2)CC3)c1", "inhibition": 12.3}
{"molecule": "CN(C)Cc1ccc2nc(-c3cccc(Cc4cc(Cl)ccc4OCc4ccc(Cl)cc4F)n3)[nH]c2c1", "inhibition": -0.36}
{"molecule": "Cc1cccc2nc(-c3ccc(-c4ccc(CNCc5ccc(S(C)(=O)=O)cc5)cc4)cc3)[nH]c12", "inhibition": 12}
{"molecule": "Cc1ccc(NC(C)C(=O)Nc2ccccc2)cc1S(=O)(=O)N1CCCCCC1", "note": "(stereo not drawn)", "inhibition": 10.6}
{"molecule": "Cc1cnc(NCC2CCCCC2)nc1NCC(=O)Nc1ccccc1", "inhibition": 4.2}
{"molecule": "Oc1ccccc1CNCc1ccc(-c2cnc(N3CCCC(c4ccccc4)C3)nc2)cc1", "note": "(stereo not drawn)", "inhibition": 3.52}
{"molecule": "Cc1noc(C)c1-c1cccc(CNCc2cccc(-c3ccc(-c4nc5cccc(C)c5[nH]4)cc3)c2)c1", "inhibition": 1.89}
{"molecule": "CC(C)C[C@@H](CNC[C@H](CC(C)C)NC(=O)OC(C)(C)C)NC(=O)OC(C)(C)C", "inhibition": -0.36}
{"molecule": "CCc1cc(-c2onc(C(F)(F)F)c2-c2ccccc2)c(O)cc1OC", "inhibition": 3.95}
{"molecule": "COc1cc2cc(-c3nc4ccccc4[nH]3)c(N)nc2cc1OC", "inhibition": 84}
{"molecule": "O=C(Nc1ccc2c(c1)CCN2C1CCN(Cc2cccc(C(F)(F)F)c2)C1)c1ccco1", "note": "(stereo not drawn)", "inhibition": -2.78}
{"molecule": "COc1ccc(NS(=O)(=O)c2ccc(C(=O)Nc3ccc(C(F)(F)F)cc3)cc2)cc1N1CCN(CC2CC2)CC1", "inhibition": 0.55}
{"molecule": "O=C(c1cccc(-c2ccc(-c3nc4cc(F)ccc4[nH]3)s2)c1)N1CCCCC1CN1CCC(O)C1", "note": "(stereo not drawn)", "inhibition": 2.59}
{"molecule": "COc1ccc2nccc([C@@H](O)CN3CCC(NCCNc4ccccn4)CC3)c2c1", "inhibition": 8.79}
{"molecule": "O=C(Nc1ccc(F)cc1)N1CCCN(c2ccnc3cc(Cl)ccc23)CC1", "inhibition": 0.02}
{"molecule": "CCCCCCCCCCS(=O)(=O)N[C@H](COCc1cccc(Oc2ccccc2)c1)COP(=O)(O)OC", "inhibition": 0.47}
{"molecule": "c1cc(CN2CCN(c3ccncc3)CC2)cc(-c2ccc(-c3nc4ccccc4[nH]3)s2)c1", "inhibition": 3.45}
{"molecule": "CCNCCCC(C)Nc1ccnc2cc(Cl)ccc12", "note": "(stereo not drawn)", "inhibition": -2.28}
{"molecule": "COc1ccc(-c2cnc3ccc(NC4CCC(O)CC4)nn23)cn1", "note": "(stereo not drawn)", "inhibition": 2.52}
{"molecule": "COc1cc2c(cc1OC)CN(c1cc(N)c3cc(OC)c(OC)cc3n1)CC2", "inhibition": 1.34}
{"molecule": "O=C(Nc1cc(Cl)ccc1O)c1cnn2c(C(F)(F)F)cc(-c3cccs3)nc12", "inhibition": 2.61}
{"molecule": "C=CCC(C(=O)Nc1ccnc2ccc(OC)cc12)C1CCN(CCCCCCC)CC1", "note": "(stereo not drawn)", "inhibition": 1.74}
{"molecule": "CC(C)c1sc(N2CCN(C)CC2)nc1C(=O)NCCc1ccc(Cl)c(Cl)c1", "inhibition": 2.62}
{"molecule": "Nc1ccc(-c2ccc(NC(=O)Nc3cc(C(F)(F)F)ccc3F)cc2)cn1", "inhibition": 7.37}
{"molecule": "CC1(C)N=C(N)N=C(N)N1c1ccc(Br)cc1", "inhibition": 0.61}
{"molecule": "Oc1ccc(CCCNc2nc(NCc3cccc4ccccc34)nc(N3CCCNCC3)n2)cc1", "inhibition": -0.67}
{"molecule": "Cc1cc(OCCCNc2nc(NCCc3ccc(O)cc3)nc(N3CCNCC3)n2)c(Cl)c(C)c1Cl", "inhibition": 0.58}
{"molecule": "O=C(c1cccc(-c2noc(C(F)(F)F)n2)c1)N1CCN(C(=O)c2ccc3cc[nH]c3c2)CC1", "inhibition": -0.84}
{"molecule": "CO/C(=C\\C=C/c1cc2cc(Cl)c(Cl)cc2[nH]1)C(=O)NC1CC(C)(C)N(C)C(C)(C)C1", "inhibition": 7.24}
{"molecule": "CN(C)CCN(C)Cc1ccc(-c2ccc(NC(=O)c3ccc(Cl)cc3)cc2)cc1", "inhibition": 21.2}
{"molecule": "CCCCCCn1c2c(c(=N)c3c1CCC3)CCCC2", "inhibition": 78.2}
{"molecule": "CN(CCCCNC(=O)c1ccc(-c2ccccc2)cc1)C1CCc2c(O)cccc2C1", "note": "(stereo not drawn)", "inhibition": 2.79}
{"molecule": "N=C(NCCc1ccc(Cl)c(Cl)c1)c1ccc2ccccc2c1", "inhibition": 3.61}
{"molecule": "O=C(Cc1ccc(Cl)cc1)Nc1cc(Cl)ccc1Cn1cnc(N2CCNCC2)cc1=O", "inhibition": 3.22}
{"molecule": "Cc1ccc(-n2nc3ccc(NC(=O)c4ccc([N+](=O)[O-])o4)cc3n2)cc1C", "inhibition": 60.8}
{"molecular_target": "Hexose transporter 1 (Plasmodium falciparum) (UniProt O97467)", "experiment": "ST_JUDE_LEISH: Cytotoxicity at 2uM final concentration against transgenic Leishmania Mexicana promastigotes LmPfHT that are glucose transport deficient and complemented with the Plasmodium falciparum hexose transporter. Activity is measured by DNA content using SYBR green in vitro", "assay_type": "functional", "units": {"inhibition": "%"}}
{"molecule": "CC(C)COc1ccc(Cl)cc1Cc1nc(-c2nc3cccc(CN4CCN(C)CC4)c3[nH]2)cs1", "inhibition": 0.77}
{"molecule": "Cc1cccc2nc(-c3cccc(-c4ccc(NC(=O)c5ccoc5)cc4)c3)[nH]c12", "inhibition": 2.14}
{"molecule": "Cc1cccc2nc(-c3ccc(-c4ccc(CN5CCN(CCO)CC5)cc4)cc3)[nH]c12", "inhibition": 31.3}
{"molecule": "CCCCCCN(C(=O)OCc1ccccc1)C1CCN(C(=O)OC(C)(C)C)CC1C(=O)OCC", "note": "(stereo not drawn)", "inhibition": 6.27}
{"molecule": "COc1cccc(C(=O)Nc2nc3c(s2)CCN(Cc2ccccc2N2CCNCC2)CC3)c1", "inhibition": 13.7}
{"molecule": "CN(C)Cc1ccc2nc(-c3cccc(Cc4cc(Cl)ccc4OCc4ccc(Cl)cc4F)n3)[nH]c2c1", "inhibition": -0.21}
{"molecule": "Cc1cccc2nc(-c3ccc(-c4ccc(CNCc5ccc(S(C)(=O)=O)cc5)cc4)cc3)[nH]c12", "inhibition": 10.9}
{"molecule": "Cc1ccc(NC(C)C(=O)Nc2ccccc2)cc1S(=O)(=O)N1CCCCCC1", "note": "(stereo not drawn)", "inhibition": 9.81}
{"molecule": "Cc1cnc(NCC2CCCCC2)nc1NCC(=O)Nc1ccccc1", "inhibition": 4.34}
{"molecule": "Oc1ccccc1CNCc1ccc(-c2cnc(N3CCCC(c4ccccc4)C3)nc2)cc1", "note": "(stereo not drawn)", "inhibition": 2.64}
{"molecule": "Cc1noc(C)c1-c1cccc(CNCc2cccc(-c3ccc(-c4nc5cccc(C)c5[nH]4)cc3)c2)c1", "inhibition": 1.4}
{"molecule": "CC(C)C[C@@H](CNC[C@H](CC(C)C)NC(=O)OC(C)(C)C)NC(=O)OC(C)(C)C", "inhibition": -2.4}
{"molecule": "CCc1cc(-c2onc(C(F)(F)F)c2-c2ccccc2)c(O)cc1OC", "inhibition": 3.34}
{"molecule": "COc1cc2cc(-c3nc4ccccc4[nH]3)c(N)nc2cc1OC", "inhibition": 91.3}
{"molecule": "O=C(Nc1ccc2c(c1)CCN2C1CCN(Cc2cccc(C(F)(F)F)c2)C1)c1ccco1", "note": "(stereo not drawn)", "inhibition": 0.28}
{"molecule": "COc1ccc(NS(=O)(=O)c2ccc(C(=O)Nc3ccc(C(F)(F)F)cc3)cc2)cc1N1CCN(CC2CC2)CC1", "inhibition": 0.6}
{"molecule": "O=C(c1cccc(-c2ccc(-c3nc4cc(F)ccc4[nH]3)s2)c1)N1CCCCC1CN1CCC(O)C1", "note": "(stereo not drawn)", "inhibition": 1.6}
{"molecule": "COc1ccc2nccc([C@@H](O)CN3CCC(NCCNc4ccccn4)CC3)c2c1", "inhibition": 9.69}
{"molecule": "O=C(Nc1ccc(F)cc1)N1CCCN(c2ccnc3cc(Cl)ccc23)CC1", "inhibition": 0.34}
{"molecule": "CCCCCCCCCCS(=O)(=O)N[C@H](COCc1cccc(Oc2ccccc2)c1)COP(=O)(O)OC", "inhibition": 0.77}
{"molecule": "c1cc(CN2CCN(c3ccncc3)CC2)cc(-c2ccc(-c3nc4ccccc4[nH]3)s2)c1", "inhibition": 2.53}
{"molecule": "CCNCCCC(C)Nc1ccnc2cc(Cl)ccc12", "note": "(stereo not drawn)", "inhibition": -2.68}
{"molecule": "COc1ccc(-c2cnc3ccc(NC4CCC(O)CC4)nn23)cn1", "note": "(stereo not drawn)", "inhibition": 0.45}
{"molecule": "COc1cc2c(cc1OC)CN(c1cc(N)c3cc(OC)c(OC)cc3n1)CC2", "inhibition": 0.25}
{"molecule": "O=C(Nc1cc(Cl)ccc1O)c1cnn2c(C(F)(F)F)cc(-c3cccs3)nc12", "inhibition": 4.71}
{"molecule": "C=CCC(C(=O)Nc1ccnc2ccc(OC)cc12)C1CCN(CCCCCCC)CC1", "note": "(stereo not drawn)", "inhibition": 1.29}
{"molecule": "CC(C)c1sc(N2CCN(C)CC2)nc1C(=O)NCCc1ccc(Cl)c(Cl)c1", "inhibition": 2.93}
{"molecule": "Nc1ccc(-c2ccc(NC(=O)Nc3cc(C(F)(F)F)ccc3F)cc2)cn1", "inhibition": 4.54}
{"molecule": "CC1(C)N=C(N)N=C(N)N1c1ccc(Br)cc1", "inhibition": 1.29}
{"molecule": "Oc1ccc(CCCNc2nc(NCc3cccc4ccccc34)nc(N3CCCNCC3)n2)cc1", "inhibition": -0.2}
{"molecule": "Cc1cc(OCCCNc2nc(NCCc3ccc(O)cc3)nc(N3CCNCC3)n2)c(Cl)c(C)c1Cl", "inhibition": 1.22}
{"molecule": "O=C(c1cccc(-c2noc(C(F)(F)F)n2)c1)N1CCN(C(=O)c2ccc3cc[nH]c3c2)CC1", "inhibition": -0.23}
{"molecule": "CO/C(=C\\C=C/c1cc2cc(Cl)c(Cl)cc2[nH]1)C(=O)NC1CC(C)(C)N(C)C(C)(C)C1", "inhibition": 5.6}
{"molecule": "CN(C)CCN(C)Cc1ccc(-c2ccc(NC(=O)c3ccc(Cl)cc3)cc2)cc1", "inhibition": 11.3}
{"molecule": "CCCCCCn1c2c(c(=N)c3c1CCC3)CCCC2", "inhibition": 77.5}
{"molecule": "CN(CCCCNC(=O)c1ccc(-c2ccccc2)cc1)C1CCc2c(O)cccc2C1", "note": "(stereo not drawn)", "inhibition": 2.13}
{"molecule": "N=C(NCCc1ccc(Cl)c(Cl)c1)c1ccc2ccccc2c1", "inhibition": -1.48}
{"molecule": "O=C(Cc1ccc(Cl)cc1)Nc1cc(Cl)ccc1Cn1cnc(N2CCNCC2)cc1=O", "inhibition": -0.28}
{"molecule": "Cc1ccc(-n2nc3ccc(NC(=O)c4ccc([N+](=O)[O-])o4)cc3n2)cc1C", "inhibition": 82.4}
